Source: PubChem BioAssay AID1259341 (Broad Institute, 2017)
A number with no mark means an inactive call. Activity calls are given as the source filed them.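 Rule for the calls: active = activity change under -35% in any replicate well, with more than 20 beads read in that well; inactive = the rest.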

Each compound was assayed against Caspase recruitment domain-containing protein 9 (Homo sapiens) + E3 ubiquitin-protein ligase TRIM62 (Homo sapiens) (UniProt Q9H257+Q9BVG3) (assay: CARD9/TRIM62 protein interaction inhibitors – cell lysate, HEK293FT lysates, Luminex bead ELISA, primary screen (AID 1259341;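 note: PE anti-Flag signal of Flag-CARD9 captured by myc-TRIM62 beads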)). Details: PE fluorescence, hits give low values, concentration not given here.
Chain of Caspase recruitment domain-containing protein 9 (Homo sapiens) + E3 ubiquitin-protein ligase TRIM62 (Homo sapiens) (Q9BVG3 whole entry, looked up, the tested form may be a part): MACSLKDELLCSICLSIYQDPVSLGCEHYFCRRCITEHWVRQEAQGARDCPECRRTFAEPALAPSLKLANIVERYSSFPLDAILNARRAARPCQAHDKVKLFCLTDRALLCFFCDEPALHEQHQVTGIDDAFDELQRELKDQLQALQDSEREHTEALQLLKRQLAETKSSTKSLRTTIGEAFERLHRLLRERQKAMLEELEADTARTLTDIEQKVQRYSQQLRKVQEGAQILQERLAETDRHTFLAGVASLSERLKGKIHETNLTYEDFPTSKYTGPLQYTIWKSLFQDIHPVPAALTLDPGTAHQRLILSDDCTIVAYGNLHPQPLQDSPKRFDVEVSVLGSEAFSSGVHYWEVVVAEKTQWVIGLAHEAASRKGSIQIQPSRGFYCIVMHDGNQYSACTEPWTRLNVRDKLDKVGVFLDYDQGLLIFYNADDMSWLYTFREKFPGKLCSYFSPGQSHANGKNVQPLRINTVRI
Chain of Caspase recruitment domain-containing protein 9 (Homo sapiens) + E3 ubiquitin-protein ligase TRIM62 (Homo sapiens) (Q9H257 whole entry, looked up, the tested form may be a part): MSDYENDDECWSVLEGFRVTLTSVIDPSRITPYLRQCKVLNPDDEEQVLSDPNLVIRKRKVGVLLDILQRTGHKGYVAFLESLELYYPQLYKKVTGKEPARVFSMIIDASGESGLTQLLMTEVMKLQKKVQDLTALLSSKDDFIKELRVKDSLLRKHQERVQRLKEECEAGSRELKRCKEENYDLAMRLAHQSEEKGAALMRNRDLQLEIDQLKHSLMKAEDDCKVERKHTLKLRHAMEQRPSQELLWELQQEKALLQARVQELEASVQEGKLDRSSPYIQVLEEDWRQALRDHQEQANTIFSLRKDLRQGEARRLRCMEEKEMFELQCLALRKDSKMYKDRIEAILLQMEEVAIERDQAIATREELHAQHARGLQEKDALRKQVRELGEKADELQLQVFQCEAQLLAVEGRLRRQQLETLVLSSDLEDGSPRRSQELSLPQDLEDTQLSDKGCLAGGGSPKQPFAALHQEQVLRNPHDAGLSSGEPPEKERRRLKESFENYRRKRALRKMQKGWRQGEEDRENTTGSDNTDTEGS

Structure (SMILES) | activity change, negative = inhibition
O=C1CC(c2ccco2)Cc2nc(N3CCc4ccccc4C3)ncc21 (stereo unspecified) | -4.59%
N#Cc1c(-c2ccco2)cc(-c2cccnc2)nc1N | 0.372%
Cc1noc(C)c1S(=O)(=O)Nc1ccc2c(c1)C(=O)N([C@H](C)CO)C[C@H](C)[C@@H](CN(C)CC1CCCCC1)OCCCC[C@H](C)O2 | 7.9%
COCCC(=O)N1CCCC2(CCN(CCN3CCCC3)C2=O)C1 (stereo unspecified) | -7.49%
C[C@H](CO)N1C[C@H](C)[C@@H](CN(C)C(=O)C2CCCCC2)OCCCC[C@H](C)Oc2ccc(NS(=O)(=O)c3ccccc3)cc2C1=O | 6.21%
Cc1oc(CSCc2cc(C(=O)O)c(C)o2)cc1C(=O)O | 1.21%
COc1ccc(S(=O)(=O)N2CCOCC2)cc1NC(=O)c1cccc(-n2cccc2)c1 | -8.72%
CC1=CCC(C(=O)O)C(C(=O)NC2CCCCC2)C1 (stereo unspecified) | -6.81%
O=C(Nc1cccc2ccccc12)NC1CC1 | -2.1%
Nc1ccccc1Sc1nccc(C(F)(F)F)n1 | 3.66%
O=S(=O)(c1ccc(F)cc1)N1CN(Cc2ccco2)c2nc3ccccc3nc21 | 26.6%
Cc1ccc(N2C(=O)c3ccccc3C2C(=O)c2ccc(O)cc2O)cc1 (stereo unspecified) | 12.1%
O=C(Nc1cccc2nsnc12)c1ccc(-c2cccc(Cl)c2)o1 | 11.7%
O=C(O)c1ccccc1SC1CC(=O)N(Cc2ccccc2)C1=O (stereo unspecified) | 6.92%
CCCc1cc(C(=O)N2CC[C@H]3CNC[C@H]32)n(C)n1 | -0.754%
O=C(CN1CCN(c2ccccc2O)CC1)NC(=O)NC1CCCC1 | 2.28%
C[C@H](CO)N1C[C@H](C)[C@@H](CN(C)CC2CCCCC2)OCCCC[C@H](C)Oc2ccc(NS(=O)(=O)c3cccs3)cc2C1=O | 9.64%
Cc1nc2ccccc2nc1CSCc1ccco1 | 1.2%

Structure (SMILES) | activity change, negative = inhibition
CC1Cc2ccccc2N1CC(=O)NC(=O)NC(C)(C)C (stereo unspecified) | 2.18%
Cc1[nH]c2ccc(Cl)cc2c(=O)c1CN1CCCC1 | 0.531%
CCN1CCOC(=O)C1CC(=O)Nc1cccc(C)c1 (stereo unspecified) | -1.33%
Cc1nc(C)c(C(=O)Nc2ncc([N+](=O)[O-])s2)o1 | -6.18%
O=C(O)CCc1ccc(-c2cccs2)n1NC(=O)c1ccco1 | 1.63%
O=C(NC(Sc1ncccn1)C(=O)c1ccccc1)c1ccccc1 (stereo unspecified) | 2.47%
O=C(COC(=O)c1cc(-c2ccco2)nc2ccccc12)NCc1ccccc1 | -1.75%
C=CC(=O)N1CCCC2(CCN(CCN3CCCC3)C2=O)C1 (stereo unspecified) | -70.2% (active)
c1cn(CCc2noc(C3CCCC3)n2)c(-c2cc3n(n2)CCCNC3)n1 | -12.3%
O=C(Nc1nc(-c2ccco2)c(-c2ccco2)s1)c1ccc(F)cc1F | 6.3%
C(=N\n1cnnc1SCc1ccccc1)/c1ccco1 | 4.53%
CS(=O)(=O)c1ccc2ccn(O)c2c1 | -9.61%
O=C(O)COc1ccc(-n2cccc2)cc1 | -1.45%
Nc1ccc2ncccc2c1N | 1.19%
NC(=O)C1(N2CCCCC2)CCN(c2ccc(NC(=O)c3ccccc3F)cc2C(=O)O)CC1 | -30%
NC(=O)C1(N2CCCCC2)CCN(c2ncc(NC(=O)c3ccc(Cl)cc3)cc2C(=O)O)CC1 | -54.5% (active)
N#CNc1nc(O)cc(=O)[nH]1 | -9.24%
Cn1nnnc1SCCNCc1ccc(-c2cccc(C(F)(F)F)c2)o1 | -0.39%
